Data as given in PubChem BioAssay (NCI).
About 83,000 compounds went through this panel and 20% of them were active in at least one assay; those are over-represented in the sample as a whole.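 Plates (96-well) were seeded with cells, treated with compound at one concentration, and incubated for 48 hours before percent growth was determined.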 The source made the active and inactive calls. How the source made its calls: active means growth percent below 10; inactive means the rest.

What was measured:
Assay in all cases: NCI-60 one-dose screen, 48 h (100 = growth as untreated, 0 = no growth, -100 = all killed)
Conditions in all cases: 10 µM unless noted
NCI-H23 lung = tested on: NCI-H23 lung
NCI-H226 lung = tested on: NCI-H226 lung
NCI-H322M lung = tested on: NCI-H322M lung
HOP-62 NSCLC = tested on: HOP-62 NSCLC
NCI-H460 lung = tested on: NCI-H460 lung
HOP-92 NSCLC = tested on: HOP-92 NSCLC
NCI-H522 lung = tested on: NCI-H522 lung
A549/ATCC NSCLC = tested on: A549/ATCC NSCLC
786-0 renal = tested on: 786-0 renal
DU-145 prostate = tested on: DU-145 prostate
K-562 leukemia = tested on: K-562 leukemia
MALME-3M melanoma = tested on: MALME-3M melanoma
MDA-MB-231 breast = tested on: MDA-MB-231 breast
SF-268 CNS = tested on: SF-268 CNS
SF-295 CNS = tested on: SF-295 CNS
SF-539 CNS = tested on: SF-539 CNS
UACC-257 melanoma = tested on: UACC-257 melanoma
M14 melanoma = tested on: M14 melanoma
COLO 205 colon = tested on: COLO 205 colon
RXF 393 renal = tested on: RXF 393 renal

Measured: growth

COc1cc(OC)c(/C=C/c2c3ccccc3cc[n+]2C)c(OC)c1
inactive: NCI-H23 lung 17.3% | NCI-H226 lung 33.3% | NCI-H322M lung 32.9% | HOP-62 NSCLC 35.3% | NCI-H460 lung 10.8% | HOP-92 NSCLC 36.6% | A549/ATCC NSCLC 14.7% | 786-0 renal 62.8% | DU-145 prostate 36.5% | MALME-3M melanoma 33.3% | MDA-MB-231 breast 42.4% | SF-268 CNS 26.3% | SF-539 CNS 31.9% | M14 melanoma 41.7%
active: NCI-H522 lung -19.3% | K-562 leukemia 5.35% | SF-295 CNS -32.3% | UACC-257 melanoma -16.7%

CCCCOS(=O)(=O)c1ccccc1
inactive: NCI-H23 lung 104% | NCI-H226 lung 97.9% | NCI-H322M lung 98% | HOP-62 NSCLC 96.9% | NCI-H460 lung 115% | HOP-92 NSCLC 122% | NCI-H522 lung 111% | A549/ATCC NSCLC 116% | 786-0 renal 101% | DU-145 prostate 112% | K-562 leukemia 106% | MALME-3M melanoma 94.5% | MDA-MB-231 breast 106% | SF-268 CNS 105% | SF-295 CNS 120% | SF-539 CNS 102% | UACC-257 melanoma 106% | M14 melanoma 112%

c1ccc2sc(SSN3CC4CCC(CC4)C3)nc2c1
active: RXF 393 renal -29.5%
inactive: NCI-H23 lung 107% | NCI-H226 lung 100% | NCI-H322M lung 96% | HOP-62 NSCLC 119% | NCI-H460 lung 115% | HOP-92 NSCLC 110% | NCI-H522 lung 28.9% | 786-0 renal 129% | COLO 205 colon 128% | DU-145 prostate 128% | K-562 leukemia 91.8% | MALME-3M melanoma 101% | MDA-MB-231 breast 101% | SF-268 CNS 122% | SF-295 CNS 108% | SF-539 CNS 94.9% | UACC-257 melanoma 120% | M14 melanoma 110%

OCCOSCCO
inactive: NCI-H23 lung 107% | NCI-H226 lung 102% | NCI-H322M lung 119% | HOP-62 NSCLC 104% | NCI-H460 lung 111% | HOP-92 NSCLC 124% | NCI-H522 lung 96.1% | A549/ATCC NSCLC 111% | 786-0 renal 100% | DU-145 prostate 122% | K-562 leukemia 102% | MDA-MB-231 breast 121% | RXF 393 renal 100% | SF-268 CNS 119% | SF-539 CNS 100% | UACC-257 melanoma 102% | M14 melanoma 100%

CCCCCCCCCCCC[n+]1ccccc1 (tested in a mixture with another compound)
inactive: NCI-H226 lung 11.3% | NCI-H322M lung 31.9% | DU-145 prostate 11.7%
active: NCI-H23 lung -2.11% | HOP-62 NSCLC -24.3% | NCI-H460 lung 0.69% | HOP-92 NSCLC -50.8% | NCI-H522 lung -53% | A549/ATCC NSCLC -32.3% | 786-0 renal -50% | K-562 leukemia -33.3% | MALME-3M melanoma -38.3% | MDA-MB-231 breast -30.4% | SF-268 CNS -8.98% | SF-295 CNS -35.1% | SF-539 CNS -10.5% | UACC-257 melanoma -52.3% | M14 melanoma -56.6%

O=C(c1ccccc1)N(CCCl)C(=O)N(CCCl)C(=O)c1ccccc1
inactive: NCI-H23 lung 93.7% | NCI-H226 lung 93.7% | NCI-H322M lung 90.2% | HOP-62 NSCLC 91.5% | NCI-H460 lung 108% | HOP-92 NSCLC 62.3% | NCI-H522 lung 85.7% | A549/ATCC NSCLC 95.7% | 786-0 renal 103% | DU-145 prostate 109% | K-562 leukemia 95.5% | MALME-3M melanoma 95.2% | MDA-MB-231 breast 82.1% | RXF 393 renal 104% | SF-268 CNS 102% | SF-295 CNS 81.6% | SF-539 CNS 94.7% | UACC-257 melanoma 101% | M14 melanoma 101%

CC(C)(C)c1ccc(O)c(-c2ccccc2)c1
inactive: NCI-H23 lung 105% | NCI-H226 lung 122% | NCI-H322M lung 104% | HOP-62 NSCLC 112% | NCI-H460 lung 112% | HOP-92 NSCLC 94.5% | NCI-H522 lung 83.5% | 786-0 renal 109% | COLO 205 colon 105% | DU-145 prostate 115% | K-562 leukemia 105% | MALME-3M melanoma 130% | MDA-MB-231 breast 120% | RXF 393 renal 112% | SF-268 CNS 105% | SF-295 CNS 126% | SF-539 CNS 108% | UACC-257 melanoma 90.1%

CCC(C)C(N)C(=O)NC(CC(N)=O)C(=O)NC(CC(C)C)C(=O)NC(CCCCN)C(=O)NC(C)C(=O)NC(CC(C)C)C(=O)NC(C)C(=O)NC(C)C(=O)NC(CC(C)C)C(=O)NC(C)C(=O)NC(CCCCN)C(=O)NC(CCCCN)C(=O)NC(C(=O)NC(CC(C)C)C(N)=O)C(C)CC (stereo not drawn)
inactive: NCI-H23 lung 82.1% | NCI-H226 lung 113% | NCI-H322M lung 100% | HOP-62 NSCLC 74.9% | NCI-H460 lung 79.3% | HOP-92 NSCLC 61% | NCI-H522 lung 85.2% | 786-0 renal 68.1% | COLO 205 colon 90% | DU-145 prostate 57.9% | K-562 leukemia 82.5% | MALME-3M melanoma 52.1% | MDA-MB-231 breast 62.1% | RXF 393 renal 39.6% | SF-268 CNS 66.8% | SF-295 CNS 106% | SF-539 CNS 35.6% | UACC-257 melanoma 104%

COc1ccc(/C=C2/C(=O)ON=C2C)cc1
inactive: NCI-H23 lung 112% | NCI-H226 lung 101% | NCI-H322M lung 118% | HOP-62 NSCLC 101% | NCI-H460 lung 107% | HOP-92 NSCLC 93.6% | NCI-H522 lung 94.2% | A549/ATCC NSCLC 103% | 786-0 renal 105% | DU-145 prostate 109% | K-562 leukemia 100% | MDA-MB-231 breast 96.8% | RXF 393 renal 102% | SF-268 CNS 104% | SF-295 CNS 110% | SF-539 CNS 107% | UACC-257 melanoma 100% | M14 melanoma 109%

C1=C(c2ccccc2)c2ccccc2C1
inactive: NCI-H23 lung 98.5% | NCI-H226 lung 96.3% | NCI-H322M lung 78.4% | HOP-62 NSCLC 94% | NCI-H460 lung 99.5% | HOP-92 NSCLC 74.8% | NCI-H522 lung 96% | A549/ATCC NSCLC 106% | 786-0 renal 86.4% | DU-145 prostate 109% | K-562 leukemia 88.3% | RXF 393 renal 106% | SF-268 CNS 96.6% | SF-295 CNS 91% | SF-539 CNS 99.5% | UACC-257 melanoma 133% | M14 melanoma 92.2%

CCCCCCCCc1cc(Cl)c(O)c(Cl)c1
inactive: NCI-H23 lung 103% | NCI-H226 lung 104% | NCI-H322M lung 121% | HOP-62 NSCLC 105% | NCI-H460 lung 109% | HOP-92 NSCLC 99.5% | NCI-H522 lung 97.6% | 786-0 renal 108% | COLO 205 colon 108% | DU-145 prostate 103% | K-562 leukemia 104% | MALME-3M melanoma 100% | MDA-MB-231 breast 103% | RXF 393 renal 113% | SF-268 CNS 98.5% | SF-295 CNS 113% | SF-539 CNS 99.5% | UACC-257 melanoma 104%

O=C(C[P+](c1ccccc1)(c1ccccc1)c1ccccc1)c1ccccc1
inactive: NCI-H23 lung 91.9% | NCI-H226 lung 99.4% | NCI-H322M lung 92.2% | HOP-62 NSCLC 94.7% | NCI-H460 lung 97.7% | HOP-92 NSCLC 55.9% | NCI-H522 lung 61.4% | 786-0 renal 99.6% | COLO 205 colon 89.6% | DU-145 prostate 102% | K-562 leukemia 84% | MALME-3M melanoma 110% | MDA-MB-231 breast 84.5% | RXF 393 renal 107% | SF-268 CNS 94.6% | SF-295 CNS 87.4% | SF-539 CNS 104% | UACC-257 melanoma 101% | M14 melanoma 106%

Cc1nn(CCO)c(C)c1N=[N+]([O-])c1c(C)nn(CCO)c1C
active: NCI-H226 lung -28.5% | HOP-92 NSCLC -47.7% | NCI-H522 lung -78% | 786-0 renal -82.3% | DU-145 prostate -9.05% | K-562 leukemia -31.8% | MALME-3M melanoma -59.9% | UACC-257 melanoma -56.2% | M14 melanoma -61.6%
inactive: NCI-H23 lung 87% | NCI-H322M lung 98.5% | HOP-62 NSCLC 88.1% | NCI-H460 lung 76.3% | A549/ATCC NSCLC 50.5% | MDA-MB-231 breast 98.6% | SF-268 CNS 81.3% | SF-295 CNS 100% | SF-539 CNS 89.1%

c1ccc(C2NCCNC2c2ccccc2)cc1 (stereo not drawn)
inactive: NCI-H23 lung 103% | NCI-H226 lung 99.5% | NCI-H322M lung 100% | HOP-62 NSCLC 98.7% | NCI-H460 lung 109% | HOP-92 NSCLC 93.6% | A549/ATCC NSCLC 98.1% | 786-0 renal 107% | COLO 205 colon 103% | DU-145 prostate 104% | K-562 leukemia 105% | MALME-3M melanoma 111% | MDA-MB-231 breast 98.4% | RXF 393 renal 120% | SF-268 CNS 101% | SF-295 CNS 104% | SF-539 CNS 98.7% | UACC-257 melanoma 99.6% | M14 melanoma 102%

Cc1cc(=O)oc2cc(O)cc(O)c12
inactive: NCI-H23 lung 107% | NCI-H226 lung 97.7% | NCI-H322M lung 103% | HOP-62 NSCLC 87.2% | NCI-H460 lung 99% | HOP-92 NSCLC 100% | NCI-H522 lung 88.7% | 786-0 renal 98% | COLO 205 colon 110% | DU-145 prostate 103% | K-562 leukemia 102% | MALME-3M melanoma 90% | MDA-MB-231 breast 89.8% | RXF 393 renal 114% | SF-268 CNS 97.7% | SF-295 CNS 103% | SF-539 CNS 92.4% | M14 melanoma 102%

CCc1oc2ccccc2c1C(=O)c1cc(Br)c(O)c(Br)c1
inactive: NCI-H23 lung 52.9% | NCI-H226 lung 84% | NCI-H322M lung 118% | HOP-62 NSCLC 81.8% | NCI-H460 lung 86.9% | NCI-H522 lung 30.8% | 786-0 renal 68.2% | MALME-3M melanoma 94.8% | MDA-MB-231 breast 58.9% | RXF 393 renal 51.6% | SF-268 CNS 75.4% | SF-295 CNS 52.8% | SF-539 CNS 65.5% | UACC-257 melanoma 66.2% | M14 melanoma 49.7%
active: HOP-92 NSCLC 0.0238%
